Results as given in PubChem BioAssay AID489008 (National Center for Advancing Translational Sciences (NCATS), 2010).
Results filed as inconclusive are left out. Activity calls are given as the source filed them. Calls come from the whole dose curve; as a rule, active = well fitted inhibition curve with a large enough effect; inconclusive = small, poorly fitted or top-dose-only effect; inactive = flat fitted curve, though single readings scatter.

Biological target: Ferritin light chain (Equus caballus) (UniProt P02791)
Experiment: Confirmation Assay for Identification of Novel General Anesthetics; note: nearly all actives have a fitted effect of over 40% in size
Conditions: apoferritin 1-aminoanthracene fluorescence displacement
Summary of the method: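 Horse apoferritin (10 uM) pre-loaded with 1-AMA (50% saturated, PBS) exposed to compounds 10 min at room temperature; loss of 1-AMA fluorescence (380/535 nm) scaled between free and bound ligand, curves fitted with Hill equation.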
Potency is the fitted concentration of half-maximal effect.

Ferritin light chain (Equus caballus), sequence (P02791 2-175 limits assumed): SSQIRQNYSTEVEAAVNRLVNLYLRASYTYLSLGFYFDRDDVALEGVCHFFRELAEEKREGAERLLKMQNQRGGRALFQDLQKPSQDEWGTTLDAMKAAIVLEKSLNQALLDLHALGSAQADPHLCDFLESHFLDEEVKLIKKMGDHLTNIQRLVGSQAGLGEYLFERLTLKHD

Row | Structure (SMILES) | Potency
1 | COc1cccc(CNc2ccc(F)c(Cl)c2)c1 | 7.94 µM (active)
2 | O=C(Nc1cccc(Cl)c1)OCc1cnc(Cl)s1 | 31.6 µM (active)
3 | O=S(N1CCc2ccccc21)C12CC3CC(CC(C3)C1)C2 (centres undefined) | 12.6 µM (active)
4 | Nc1nc(C23CC4CC(CC(C4)C2)C3)cs1 | 7.94 µM (active)
5 | O=C(COC(=O)/C=C/c1ccccc1Cl)NC1CCCCCC1 | 6.31 µM (active)
6 | CC(=O)Nc1ncc(Cc2cc(Cl)ccc2Cl)s1 | 15.8 µM (active)
7 | Cc1ccc(C2=NN(CC(=O)NCCc3ccccc3)C(=O)CC2)cc1 | 5.19 µM (active)
8 | O=C(COC(=O)c1cccs1)NC12CC3CC(CC(C3)C1)C2 | 11.2 µM (active)
9 | O=S(=O)(NCCCc1ccccc1)c1ccc(F)c(F)c1 | 17.8 µM (active)
10 | Cc1ccc(NC(=O)Cn2nc(-c3ccco3)ccc2=O)cc1Cl | 28.2 µM (active)
11 | O=C(CSCCO)Nc1ccc(C2CCCCC2)cc1 | 20 µM (active)
12 | Fc1ccc(CNc2ccc(CNc3ncn[nH]3)cc2)cc1 | 17.8 µM (active)
13 | O=C(c1csc2ccccc12)N1CCCCCC1 | 31.6 µM (active)
14 | O=C1c2ccsc2SCCN1Cc1ccc(Cl)cc1Cl | 15.8 µM (active)
15 | O=c1c2c3c(sc2ncn1-n1cccc1)CCCCC3 | 10 µM (active)
16 | Cc1ccc(SCC(=O)N2N=CCC2c2ccccc2)cc1 (centres undefined) | 15.8 µM (active)
17 | O=C(NC1C2CC3CC(C2)CC1C3)c1ccc2c(c1)OCO2 (centres undefined) | 28.2 µM (active)
18 | Cc1csc(SCC(=O)NC23CC4CC(CC(C4)C2)C3)n1 | 15.8 µM (active)
19 | O=C(Cn1nc(-c2ccccc2)ccc1=O)NCc1ccc(F)cc1 | 6.31 µM (active)
20 | CCNc1nc(C23CC4CC(CC(C4)C2)C3)cs1 | 7.94 µM (active)

Row | Structure (SMILES) | Potency
21 | O=C(NC12CC3CC(CC(C3)C1)C2)c1ccco1 | 14.1 µM (active)
22 | Nc1ccc2nc(SCc3cccc(F)c3)sc2c1 | 28.2 µM (active)
23 | Cc1ccc(CNC(=O)CN2N=C(c3ccccc3)CCC2=O)cc1 | 5.19 µM (active)
24 | Cc1ccc(NC(=O)N2CCCCCC2)c(C)c1 | 15.8 µM (active)
25 | O=C1C(Cl)=C(N2CCOCC2)C(=O)N1c1ccccc1Cl | 15.8 µM (active)
26 | O=C(Nc1cccc(Cl)c1)C1COc2ccccc2O1 (centres undefined) | 14.1 µM (active)
27 | Nc1ccc(C23CC4CC(CC(C4)C2)C3)cc1 | 7.08 µM (active)
28 | Nc1nc(SCc2ccc(Cl)cc2)ns1 | 12.6 µM (active)
29 | O=C(Nc1ccc(Cl)c(Cl)c1)OCc1cncs1 | 28.2 µM (active)
30 | Cc1ccccc1CSCC(=O)N/N=C/c1cccs1 | 15.8 µM (active)
31 | CCC(CC)C(=O)Nc1ccc(Cl)c(Cl)c1 | 14.1 µM (active)
32 | O=C(Cc1cccc2ccccc12)N1CCCc2ccccc21 | 17.8 µM (active)
33 | O=C(CCC(=O)c1ccc(Cl)cc1)OCC(=O)c1ccccc1 | 17.8 µM (active)
34 | Cc1cc(C(=O)OCC(=O)N2C(C)CCCC2C)c(C)o1 (centres undefined) | 14.1 µM (active)
35 | N#CCc1ccc(Oc2ncc(C(F)(F)F)cc2Cl)cc1 | 17.8 µM (active)
36 | Cc1ccc(O)c(NC(=O)CCC2CCCCC2)c1 | 7.94 µM (active)
37 | CC1Cc2ccccc2N1C(=O)CSc1ccccc1 (centres undefined) | 14.1 µM (active)
38 | Cc1ccc(CNc2ncnc3c2cnn3-c2ccc(C)cc2C)cc1 | 15.8 µM (active)
39 | Cc1c(Br)cc(C(=O)N2CCCCCC2)c(C)c1C | 17.8 µM (active)
